Assay outcomes from PubChem.
GC-B act: GC-B (human) receptor activation; activation, % at 10 µM; HEK293-GC-B cells, CNP EC30, cGMP TR-FRET; 0% at EC30 CNP, 100% saturating CNP; P20594; 370,000 tested, 0.11% active;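 active means activation at 10 µM reaching about 35% in either raw or pattern-adjusted values, limit read from the data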
ALR inh: inhibitors of human sulfhydryl oxidase ALR. P55789. purified ALR, DTT oxidation, H2O2 HRP-luminol luminescence. inhibition, % (concentration not given with the values). 290,000 tested, 3.8% active;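 active means mean replicate inhibition above about 79%, with every replicate also reaching it, limit read from the data; inconclusive means only one of the two criteria met; inactive means mean below limit and not every replicate reaching it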
HDAC3 inh: human HDAC3 inhibition. O15379. recombinant HDAC3, fluorogenic peptide/trypsin coupled, fluorescence. inhibition, % at 8.3 µM. 320,000 tested, 0.15% active. AID 2718; in the data active means inhibition above about 26%, passing the limit was not always enough; inconclusive means no clear call, values can overlap the other calls
Target sequence (O15379 whole entry, looked up): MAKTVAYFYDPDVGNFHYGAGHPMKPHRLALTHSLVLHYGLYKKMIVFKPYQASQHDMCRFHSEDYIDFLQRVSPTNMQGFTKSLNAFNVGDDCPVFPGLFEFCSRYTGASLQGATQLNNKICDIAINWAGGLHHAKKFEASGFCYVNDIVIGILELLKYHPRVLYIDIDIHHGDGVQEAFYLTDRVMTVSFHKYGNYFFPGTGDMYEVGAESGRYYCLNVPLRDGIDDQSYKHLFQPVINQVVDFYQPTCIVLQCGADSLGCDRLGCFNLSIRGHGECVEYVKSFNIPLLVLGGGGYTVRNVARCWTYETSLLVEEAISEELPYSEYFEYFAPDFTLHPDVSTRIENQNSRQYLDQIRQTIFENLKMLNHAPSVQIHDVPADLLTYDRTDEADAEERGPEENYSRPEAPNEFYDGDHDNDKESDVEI
NPR1 activator: GC-A (human) enzyme activation | P16066 | HEK293 GC-A cells, cGMP TR-FRET, EC30 ANP; 0% at EC30 ANP, 100% saturating ANP | activation, % at 10 µM | 370,000 tested, 0.14% active; in the data active means activation above about 40%
Large screens that a line does not name were inactive. Many of the other results were omitted from the sample, so hits are more common in it than they were.

CCc1nnc(NC(=O)CSc2nnc(Cc3ccccc3)o2)s1	none (no result: HDAC3 inh)
Nc1ccc2nc(-c3cccc(-c4nc5ccc(N)cc5[nH]4)c3)[nH]c2c1	ALR inh 98.7
Cc1cccc(OCC(=O)NCC(=O)N/N=C/c2c(C)[nH]c3ccccc23)c1	none
C=CCNc1ncnc2c1ncn2[C@H]1CN(C2CCCC2)C[C@@H](CO)O1	none (no result: ALR inh, HDAC3 inh)
C#CCOCCOCCOCCNc1nc(N2CCN(C(=O)CCCCCCCCCCNC(=O)[C@H](CCCCN)n3cc(CCCC(=O)O)nn3)CC2)nc(N2CCN(C(=O)CCCCCCCCCCNC(=O)[C@H](CCCN=C(N)N)n3cc(C[C@@H](C)CC)nn3)CC2)n1	none (no result: GC-B act, NPR1 activator)
Cc1occc1C(=O)Nc1c(F)c(F)c(F)c(F)c1F	ALR inh 97
Cc1cc(N(C)C)ccc1N=Nc1ccc2ncccc2c1	ALR inh 94
O=c1c2cc(N3CCOCC3)ccc2[nH]c(=S)n1CCCN1CCCC1	none
COc1ccc(-c2nc(CS(=O)CC(=O)NCc3ccco3)c(C)o2)cc1OC (stereo not given)	ALR inh 98.5 (no result: HDAC3 inh)
COc1ccc(CCNc2nc(-c3ccc(NC(C)=O)cc3)cs2)cc1OC	ALR inh 97
Cc1ccc2c(c1)C(CS(=O)(=O)NCC(C)C)NC2 (stereo not given)	none (no result: ALR inh, HDAC3 inh)
O=C(NCc1ccncc1)C(=O)NCC(c1ccco1)N1CCN(c2ccccc2)CC1 (stereo not given)	ALR inh 99.2
Cc1cc(=O)[nH]c(NN=Cc2cc(Br)ccc2O)n1	none (no result: ALR inh, HDAC3 inh)
CCCN1C(=O)C(=O)N(CC(=O)c2cc(C)n(C3CC3)c2C)C1=O	none (no result: ALR inh)
CC(C)[C@H](NC(=O)OC(C)(C)C)c1cc(C(=O)N[C@@H](C)c2ccccc2)c(N)s1	none (no result: ALR inh, HDAC3 inh)
O=[N+]([O-])c1ccc(-c2nc3ccc([N+](=O)[O-])cc3[nH]2)cc1	none
Cc1ccc(/C=C2/NC(=O)N(Cc3ccccc3)C2=O)o1	GC-B act 46 (no result: ALR inh)
COc1ccccc1-n1c(SCC(=O)Nc2cc(C)on2)nc2c([nH]c3ccccc32)c1=O	NPR1 activator 71.3
CCN(CC)c1ccc(NC(=O)OC)cc1	ALR inh 91
CCC(c1nnnn1CCOC)N(Cc1cc2cc(C)c(C)cc2[nH]c1=O)CC1CCCO1 (stereo not given)	ALR inh 99
Nc1nc(N2CCN(c3ccccc3)CC2)n[nH]1	ALR inh 99.7
COC(=O)c1ccc(-c2nc3cc(N)ccc3o2)cc1	ALR inh 95
COc1cccc(NC(=O)CSc2ncc(S(=O)(=O)c3ccccc3)c(=O)[nH]2)c1	ALR inh inconclusive
C=CCOc1ccc(/C=C2/C(=O)ON=C2C)cc1OC	NPR1 activator 41.0 (no result: ALR inh)
O=C(C1CCCO1)N1CCN(C(=S)Nc2ccccc2C(F)(F)F)CC1 (stereo not given)	none
O=C(CSc1n[nH]c(-c2ccc(Br)cc2)n1)N1CCOCC1	none
CCN(CC)Cc1c(-c2ccccc2)[nH]c2ccc(C)cc2c1=O	ALR inh 97
O=C(O)c1cc(O)ccc1NC(=O)c1cccc2ccccc12	ALR inh 95.5
C#CCOCCOCCOCCNc1nc(N2CCN(C(=O)CCCCCCCCCCNC(=O)[C@H]([C@@H](C)CC)n3cc(CCCCCN)nn3)CC2)nc(N2CCN(C(=O)CCCCCCCCCCNC(=O)[C@@H]([C@H](C)O)n3cc(C)nn3)CC2)n1	none (no result: GC-B act, NPR1 activator)
Cc1ccc(S(=O)(=O)NCc2ccccc2)cc1C(=O)NC1CCCCC1	none
Cc1cc(O)c(Sc2ncn[nH]2)cc1NS(=O)(=O)c1ccc(Cl)cc1	ALR inh 93
COc1ccc2c(c1OC)C(=O)OC2CC(=O)c1ccc(O)c(O)c1 (stereo not given)	ALR inh 99
O=C(Nc1cccc(F)c1)c1ccc2ncsc2c1	none (no result: GC-B act, ALR inh, NPR1 activator)
CC1CCN(S(=O)(=O)c2cccc(-c3csc(-c4cccnc4)n3)c2)CC1	none
COc1ccc(-c2ccc(NS(=O)(=O)c3cc([N+](=O)[O-])ccc3C)cc2)nn1	none
C/C(=N\NC(=O)CSc1nc2ccccc2o1)c1ccc(O)cc1	ALR inh 99
COc1ccc2ccccc2c1C1CC(=O)N2CN(C3CCCCC3)CSC2=C1C#N (stereo not given)	HDAC3 inh 42.7
O=C(NC1CCN(Cc2ccccc2)CC1)c1cccc(S(=O)(=O)Nc2ccc(SC(F)F)cc2)c1	ALR inh 99
O=C1CSC(c2ccccn2)N1c1ccccc1 (stereo not given)	ALR inh 99
N#C/C(=C\c1cc(O)c(O)c(O)c1)C(N)=O	ALR inh 99.3
COc1ccc(C)cc1NC(=O)c1cc2c(CO)cnc(C)c2oc1=N	ALR inh 86.3
O=C1C=C(C#Cc2ccccc2)C[C@@H](c2ccc(F)cc2)C1	none (no result: ALR inh, HDAC3 inh)
Oc1ccc(N2CCN(Cc3nc4ccccc4[nH]3)CC2)cc1	ALR inh 99
CN(Cc1cn(Cc2ccc(Cl)cc2)nn1)C1CN(Cc2cn(Cc3ccc(Cl)cc3)nn2)S(=O)(=O)C1 (stereo not given)	none (no result: ALR inh, HDAC3 inh)
COCc1ccc(C(=O)N2CCCC(Nc3ccc(C(C)C)cc3)C2)o1 (stereo not given)	ALR inh 93
O=C(C[n+]1cc(-c2ccc(Cl)cc2)n2c1CCC2)Nc1nc(-c2ccccc2)cs1	ALR inh 93.7
Cc1nn(C)c(C(=O)Sc2cccc(Cl)c2)c1[N+](=O)[O-]	ALR inh 98.5
Nc1cc(-c2ccccc2)nn1S(=O)(=O)c1ccc(Br)cc1	ALR inh 99
C[N+]1(CC(=O)NNc2c3ccccc3nc3ccccc23)CCOCC1	ALR inh 99
CC(CCc1ccc(O)cc1)NCCc1ccc(O)c(O)c1 (stereo not given)	ALR inh 99
CCOC(=O)C1CCN(Cc2c(F)cccc2Cl)CC1	ALR inh 98, HDAC3 inh inconclusive
Oc1ccccc1CN1CCCC(N2CCN(c3cccc(C(F)(F)F)c3)CC2)C1 (stereo not given)	none
Cc1ccc(S(=O)(=O)Nc2nc(C)c(C(=O)NN)s2)cc1	none
CCn1nc(C)cc1C(=O)N1CCCC(Nc2ccc(C(C)C)cc2)C1 (stereo not given)	none (no result: ALR inh, HDAC3 inh)
Cc1cc(C)nc(SCc2ccc(C(=O)N/N=C/c3ccccc3C(=O)O)cc2)n1	ALR inh 91
C=CCNC(=O)c1ccccc1NC(=O)c1ccccc1N(C)S(C)(=O)=O	none
COc1ccc(C(=O)N/C(=C/c2cccs2)c2nc3ccccc3[nH]2)cc1OC	none
CCc1sc(C(=O)Nc2ncccc2O)cc1C	HDAC3 inh 76
CC(Oc1cccnc1[N+](=O)[O-])C(=O)Nc1ccc(Cl)cn1 (stereo not given)	none
CN(/C(=N/S(=O)(=O)c1cccs1)c1ccccc1)c1ccccc1	none
O=C1CCCN1CCC(=O)N1CCCC(Nc2ccc(F)c(F)c2)C1 (stereo not given)	none
N#CCC(=O)Nc1ccc(C(=O)OCC(=O)c2ccc3c(c2)NC(=O)CO3)cc1	none
CCC(C)Nc1nc(C)nc2c1nnn2Cc1ccccc1 (stereo not given)	none (no result: ALR inh, HDAC3 inh)
Cc1ccc(-c2nc(CS(=O)CC(=O)NCCN3CCOCC3)c(C)o2)cc1 (stereo not given)	ALR inh 99.3
CN(C)c1ccc(/C=N/NC(=O)c2cccc(N3CCCC3=O)c2)cc1	ALR inh 87.5 (no result: HDAC3 inh)
CC(=O)Nc1ccc(NC(=O)[C@@H](NC(=O)N2C[C@H]3C[C@@H](C2)c2cccc(=O)n2C3)C(C)C)cc1	none
COc1ccc(C2CC(=O)N3CN(Cc4ccco4)CSC3=C2C#N)cc1 (stereo not given)	HDAC3 inh 36.9
COc1c(/C=N/Nc2ccc(C(=O)O)cc2)c(CCN(C)C(C)=O)cc2c1OCO2	ALR inh 96.7
O=C(O)CCCC(=O)N1N=C(c2ccccc2)CC1c1cccs1 (stereo not given)	none
C(#CCN1CCCC1)CC(c1ccccc1)c1ccccc1	none
